In the library only some 10% were active in any assay of this set; here they are far more common.
HP1b chromo inh: HTS for Inhibitors of HP1-beta Chromodomain Interactions with Methylated Histone Tails | AlphaScreen HP1-beta / biotin-H3K9me3 peptide binding | Potency, µM (titrated, usually from 114 µM), inactives show at the top dose activity change, negative = inhibition, most hits filed as inhibitors | Chromobox protein homolog 1 (Homo sapiens), P83916 | 390,000 compounds, 0.56% hits; further: potency means the concentration at half of the fitted maximal effect; nearly all actives have a fitted effect of over 70% in size
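HP1-beta protein (50 nM final) preincubated 30 min at room temperature with biotinylated H3(1-18)K9me3 peptide (50 nM) in PBS pH 7.4, 0.01% Tween-20, then compound added for 30 min. AlphaScreen streptavidin donor/nickel chelate acceptor beads (10 ug/mL final), 30 min dark, luminescence read.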
G9a block: qHTS Assay for Inhibitors of Histone Lysine Methyltransferase G9a; Histone-lysine N-methyltransferase EHMT2 (Homo sapiens), Q96KQ7; G9a H3K9 monomethylation, AlphaScreen, 2 h; Potency, µM (doses to about 102 µM), for the others: at the top dose activity, negative = inhibition, hits mostly inhibitors; 350,000 compounds, 8.8% hits; AID 504332, 2011; further: potency means the concentration at half of the fitted maximal effect; on the % scale 0 is the no-effect control and ±100 the full control effect; nearly all actives have a fitted effect of over 75% in size
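Enzyme 20 nM + cpd, 15 min RT; add b-H3K9 pep 500 nM / SAM 20 uM; 2 h RT; anti-H3K9me1 Ab 0.5 ug/mL + SA donor / anti-rabbit acceptor beads 20 ug/mL each, 10 min; AlphaScreen read.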
Six1-Eya2 blk: qHTS Assay for Inhibitors of the Six1/Eya2 Interaction; AlphaScreen GST-Six1/His-Eya2 binding, biochemical; hits give low values; Homeobox protein SIX1 (Homo sapiens) + Protein phosphatase EYA2 (Homo sapiens), …; activity change, % (test concentration not listed); 360,000 compounds, 0.56% hits; AID 651725, 2012; in the data active means activity change below about -65%; inconclusive means mostly about -30% to -63%; further: on the % scale 0 is the no-effect control and ±100 the full control effect
Target sequence (O00167 whole entry, looked up): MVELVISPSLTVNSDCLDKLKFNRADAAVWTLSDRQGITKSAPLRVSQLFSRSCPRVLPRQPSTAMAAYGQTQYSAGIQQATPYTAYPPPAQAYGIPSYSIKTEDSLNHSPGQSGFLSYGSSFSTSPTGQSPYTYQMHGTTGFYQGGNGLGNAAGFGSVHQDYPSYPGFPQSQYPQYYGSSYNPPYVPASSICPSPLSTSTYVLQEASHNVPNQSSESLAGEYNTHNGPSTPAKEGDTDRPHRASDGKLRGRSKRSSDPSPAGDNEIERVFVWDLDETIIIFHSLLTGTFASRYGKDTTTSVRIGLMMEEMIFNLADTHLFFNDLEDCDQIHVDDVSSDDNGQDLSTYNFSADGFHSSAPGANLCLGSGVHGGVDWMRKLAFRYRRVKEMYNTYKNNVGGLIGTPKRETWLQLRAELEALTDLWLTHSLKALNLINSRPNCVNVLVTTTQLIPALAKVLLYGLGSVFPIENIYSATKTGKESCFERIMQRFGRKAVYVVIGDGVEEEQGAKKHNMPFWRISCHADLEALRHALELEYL
Target sequence (Q15475 whole entry, looked up): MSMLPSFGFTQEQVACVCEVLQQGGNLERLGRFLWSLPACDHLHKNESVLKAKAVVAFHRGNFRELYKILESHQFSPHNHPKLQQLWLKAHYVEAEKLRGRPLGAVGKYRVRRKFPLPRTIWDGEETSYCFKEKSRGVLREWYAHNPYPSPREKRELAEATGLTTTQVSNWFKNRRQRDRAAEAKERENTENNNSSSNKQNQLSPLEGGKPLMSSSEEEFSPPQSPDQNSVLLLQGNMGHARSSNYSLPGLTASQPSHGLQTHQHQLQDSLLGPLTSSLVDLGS
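Six1/Eya2 binding was read as AlphaScreen signal after compounds were pinned into GST-Six1 plus His-tagged Eya2 (5X stock 250/500 nM) in pH 8.0 Tris/NaCl/TCEP buffer, beads added, then incubated 1 h, 37 C, dark.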
CtBP-E1A inh: qHTS Assay for Inhibitors of the CtBP/E1A Interaction; CtBP / adenovirus E1A interaction (AlphaScreen); AlphaScreen GST-E1A/His-CtBP binding, 1536-well; hits give low values; activity change, % (no concentration beside the values); 340,000 compounds, 0.49% hits; in the data active means activity change below about -65%; inconclusive means mostly about -30% to -63%; further: on the % scale 0 is the no-effect control and ±100 the full control effect
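Protein mix (5X: 125 nM each GST-E1A, His-CtBP) was incubated with pinned compound 2 h at 37 deg C in dark, in 50 mM Tris pH 8.0 buffer with 300 mM NaCl. Glutathione donor and nickel acceptor beads followed; AlphaScreen signal read after 1 h.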
JMJD2A Tudor inh: qHTS Assay for Inhibitors of JMJD2A-Tudor Domain. Lysine-specific demethylase 4A (Homo sapiens), O75164. AlphaScreen JMJD2A-Tudor / H3K4me3 peptide binding. Potency, µM (series often up to 114 µM), for inactives: at the highest dose activity change, negative = inhibition, most hits filed as inhibitors. 390,000 compounds, 4.4% hits. AID 504339, 2011; further: potency means the concentration at half of the fitted maximal effect; on the % scale 0 is the no-effect control and ±100 the full control effect; nearly all actives have a fitted effect of over 50% in size
BAZ2B inh: qHTS Assay for Inhibitors of BAZ2B; Bromodomain adjacent to zinc finger domain protein 2B (Homo sapiens), Q9UIF8; AlphaScreen BAZ2B-H3K14Ac peptide displacement; Potency, µM (highest dose often 114 µM), for the others: top-dose activity change, negative = inhibition, usual class: inhibitors; 360,000 compounds, 4.4% hits; further: potency means the concentration at half of the fitted maximal effect; on the % scale 0 is the no-effect control and ±100 the full control effect; nearly all actives have a fitted effect of over 60% in size
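AlphaScreen luminescence quantifies BAZ2B engagement of H3K14Ac peptide; the protein and biotinylated peptide are both at 50 nM final, buffer PBS pH 7.4 with 0.01% Tween-20, all steps at room temperature.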
* hit, by the source's call; ? = inconclusive; nt = no result shown; [ ] = dose if it differs, or a comment. Unless noted, the call rests on the fitted dose curve; in most records, active means well fitted inhibition curve with a large enough effect; inconclusive means small, poorly fitted or top-dose-only effect; inactive means no such curve, though single readings can be large or run the other way.

SMILES	HP1b chromo inh	G9a block	Six1-Eya2 blk	CtBP-E1A inh	JMJD2A Tudor inh	BAZ2B inh
O=C(O)c1csc(-c2cccc(Cl)c2)n1	11.3%	39.8µM*	-1.1	2.3	-2.9%[11.4 µM]	-25.9%
O=C1/C(=C\c2cccnc2)Sc2ccccc21	-8.4%	19.9%[59 µM]	-0.7	0.4	79.4µM*	-30.4%
CC(=O)N1CCCc2cc(S(=O)(=O)N3CCC(C(=O)Nc4c(C)cccc4C)CC3)ccc21	14.5%[57 µM]	15.8%[59 µM]	nt	nt	-6.8%	4.9%
CC(=O)OC1c2ccccc2C(=O)N1Cc1ccccc1 (stereo unspecified)	21.0%	2.2%	5.0	4.6	0.7%	-4.5%
O=C(Nc1ccc(Cl)cc1)N1CCC(c2ccccc2)C1 (stereo unspecified)	21.1%	10.1%	7.2	2.2	-8.6%	8.6%
CCn1c(CN2CCC(C)CC2)nc2cc(NC(=O)c3cccc([N+](=O)[O-])c3)ccc21	44.1%	3.4%[59 µM]	nt	nt	56.2µM*	-8.3%
Cc1ccc2oc(-c3ccc(NC(=O)CCC(=O)O)cc3)nc2c1	21.3%	-3.3%[59 µM]	nt	nt	4.8%	1.6%
CCc1c(C)[nH]n(-c2ccc(Oc3ccccc3)c(S(=O)(=O)O)c2)c1=O	4.1%	?	-16.2	0.5	56.2µM*	nt
Clc1ccc(N=c2ssnc2Cl)cc1	?	1.58µM*	6.7	15.2	50.1µM*	39.8µM*
CSc1ncc(CN2CCc3c([nH]c4ccccc34)C2c2cccc(C)n2)cn1 (stereo unspecified)	5.3%	?	-4.9	-19.9	?	?
Cc1nc2c(-c3ccc(F)cc3)c(C)[nH]n2c(=O)c1Cl	31.0%	50.1µM*	-10.5	-4.3	-15.3%	-1.8%
COc1cc2[nH]c(=S)nc(NCc3ccc(Cl)cc3)c2cc1OC	76.1%	-28.0%[2.33 µM]	?	?	-21.0%	-20.8%
CC(=O)Oc1ccc(C(=O)NCCc2ccccc2)cc1	32.1%	-6.2%	1.5	16.2	-6.4%	-3.9%
N#CC1=C(N)OC2=C(C(=O)CCC2)C12CCC1(CC2)OCCO1	5.0%	79.4µM*	0.4	-7.6	-16.9%	-35.7%
COc1cccc(-c2cnc3c(NC=O)cc(-c4ccc(O)c(OC)c4)cn23)c1	nt	nt	?	-71.2*	nt	nt
CCOC(=O)C1CCCN(C(=O)c2ccc([N+](=O)[O-])cc2)C1 (stereo unspecified)	20.6%	-0.2%[59 µM]	0.9	2.8	-10.7%	-7.2%
COc1cccc(-n2ccnc2SCC(=O)NCc2ccccc2)c1	-1.1%	?	0.8	-0.3	-21.6%	-7.3%
CCC1=Nc2ccccc2NC2=C1C(=O)CCC2	1.9%	?	14.0	0.0	-37.7%	50.1µM*
COc1cc(NC(=O)COc2ccc(Cl)cc2)ccc1NC(=O)C(C)C	3.6%	25.1µM*	0.3	0.5	-10.7%	-16.2%
CCC(=O)c1ccc(OCC(=O)O)c(OC)c1	49.1%	79.4µM*	-0.6	7.1	-0.3%	1.3%
CC(C)(C)OC(=O)N1CCC(c2c(C(=O)NC3CCCCC3)cnn2-c2ccc(F)cc2F)CC1	30.4%	9.1%[59 µM]	nt	nt	-4.2%	7.5%[57.1 µM]
CN(Cc1cc(=O)n2ccsc2n1)C1CCCCC1	27.1%	50.1µM*	0.2	-7.3	-3.4%	-31.1%
COc1cc(OC)cc(C(=O)NC(=S)Nc2nnn(C)n2)c1	?	10µM*	-12.6	1.5	?	?
